# KB-3-1 cytotox – kills parental KB-3-1 adenocarcinoma cells. KB-3-1 viability, CellTiter-Glo ATP luminescence, 72 h. Potency, µM (titrated, usually from 46.1 µM), most hits filed as cytotoxic. actives 1.4% (n = 400,000). AID 1347075; note: % is set by controls: 0 for no effect and ±100 for the full control effect; nearly all actives have a fitted effect of over 60% in size
#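 KB-3-1 parental drug-naive adenocarcinoma cells in DMEM/10% FBS, incubated 72 h at 37 C with pin-transferred compounds across a concentration series. Viability by CellTiter-Glo luminescence; concentration-response curves fitted after normalization.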
# KB-V1 MDR tox – KB-V1 MDR subline cytotoxicity. Potency, µM (series often up to 46.1 µM), usual class: cytotoxic. actives 3.4% (n = 400,000). KB-V1 MDR cells viability, CellTiter-Glo, 72 h; note: % is set by controls: 0 for no effect and ±100 for the full control effect; nearly all actives have a fitted effect of over 60% in size
#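 KB-V1, DMEM (no phenol red) + 10% FBS; cpd pin-transferred, titration series; 72 h, 37 degrees C; CellTiter-Glo, luminescence. Data normalized, curve-fit.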
# MCF10A rerep – DNA re-replication induction in MCF 10a cells; MCF 10A DNA re-replication, Hoechst nuclear intensity, 48 h; Potency, µM (highest dose often 46.1 µM), without a hit: at the top dose activity, positive = re-replication, hits mostly activators; AID 624296; actives 2.9% (n = 350,000); note: % of control where 0% means no effect; nearly all actives have a fitted effect of over 50% in size
# SW480 rerep – inducers of DNA re-replication in SW480 colon cancer cells; SW480 DNA re-replication, Hoechst DNA content imaging, 48 h; actives 1.8% (n = 340,000); Potency, µM (titrated, usually from 46.1 µM), without a hit: at the top dose re-replication activation, usual class: activators; note: % of control where 0% means no effect; nearly all actives have a fitted effect of over 55% in size
#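 Quantitative HTS format with DMSO vehicle controls; 48 hr drug incubation at 37 C, then 40 min Hoechst staining and scanning imager measurement at 405 nm excitation.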
# HT1080 IDH1KD tx – kills HT-1080 cells with IDH1 knockdown | HT-1080 IDH1 knockdown viability, ATP luminescence, 48 h | Potency, µM (doses to about 46.1 µM), inactives show top-dose activity, negative = toxicity, actives largely listed as cytotoxic | actives 2% (n = 360,000);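 note: 0% = DMSO wells and -100% = cell-free medium wells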
#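 Luminescent ATP read-out (CellTiter-Glo, 10 min at room temperature) after 48 h compound exposure at 37 °C gave viability of IDH1-knockdown HT-1080 cells. Activity was normalised to DMSO and cell-free wells, then fitted as concentration-response curves.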
# HT1080-NT tox – kills 2HG-producing HT-1080-NT fibrosarcoma cells; HT-1080-NT fibrosarcoma viability, CellTiter-Glo ATP luminescence, 48 h; Potency, µM (top dose mostly 46.1 µM), without a hit: at the top dose activity, negative = less viability, hits mostly cytotoxic; actives 1.6% (n = 360,000); AID 686970;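 note: NT is the 2HG producing partner of a matched IDH1 knockdown line; 0% = DMSO-treated cells and -100% = media-only wells without cells; nearly all actives have a fitted effect of over 55% in size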
#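 Compounds were tested in concentration-response format on HT-1080-NT cells for 48 hours at 37 degrees C. Cell viability came from CellTiter-Glo luminescence; curves were classified by r2, response magnitude and activity.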
# An asterisk follows results filed as active; i = inactive; ? = inconclusive; · = not tested or not shown; [ ] = another dose, or the depositor's remark. Only some compounds are listed: those with a hit (about 7.9% of all), similar ones and a draw of the others. Calls come from the whole dose curve; as a rule, active = well fitted curve in the direction sought with a large enough effect; inconclusive = small, poorly fitted or top-dose-only effect, or another doubt; inactive = no such curve, though single readings can be large; an effect the other way counts as inactive or inconclusive. Potency is the fitted concentration of half-maximal effect.
SMILES,KB-3-1 cytotox,KB-V1 MDR tox,MCF10A rerep,SW480 rerep,HT1080 IDH1KD tx,HT1080-NT tox
CCN1CCN(Cc2ccc(NC(=O)c3cc(NC(=O)c4ccc5n[nH]nc5c4)cc(OC)c3)cc2C(F)(F)F)CC1,i,i,7%,-3%[9.22 µM],11%,1%
COc1ccc(NC(=O)C2Cc3c(-c4ccc5c(c4)OCO5)ccnc3O2)cc1OC (stereo not given),?,i,·,·,16µM*,?
CN(Cc1ccccc1)Cc1nc2c(c(=O)n(C)c(=O)n2C)n1Cc1ccccc1Cl,i,9.2µM*,-3%,-7%,-1%,-25%
CN1CCN(c2ccc([N+](=O)[O-])cc2C(=O)Nc2ccccc2)CC1,i,i,2%,19%,-13%,-6%
Cc1ccc(Cl)c(OCC(=O)Nc2ccccc2N2CCCCC2)c1,i,i,?,3.7µM*,-2%,1%
CCc1cc2c(=O)c(-c3nc4ccccc4[nH]3)coc2cc1OC(=O)N1CCOCC1,?,3.3µM*,?,-6%,23%,-3%
Cc1sc2nc(CN3CCCC3)nc(N3CCN(S(=O)(=O)c4ccccc4)CC3)c2c1C,i,i,5%,-3%,-26%,-16%
O=C(NCC(c1cccnc1)N1CCN(c2ccc(F)cc2)CC1)OCc1ccccc1 (stereo not given),i,?,4%,4%,-5%,-7%
COc1ccc(CN2C[C@H]3CCCN3c3cc(Br)ccc3S2(=O)=O)cc1,1.8µM*,?,1.2µM*,1.6µM*,2.6µM*,?
NC(=O)C1=C[C@@H](c2ccc(Br)cc2)C[C@@H](OCc2ccc(CO)cc2)O1,i,i,-8%,-7%,0%,-2%
CCc1nc(SCC(=O)NC2CCCC2)c2oc3ccccc3c2n1,i,?,4%,0%,4%,9%
CCn1nc(C)cc1C(=O)N1CCc2c([nH]c3ccccc23)C1c1cc(F)ccc1F (stereo not given),?,?,?,?,23µM*,?
COc1ccccc1-n1c(-c2ccccc2)c[nH]c1=S,i,i,5.2µM*,-7%,1%,0%
Cc1ccccc1Cn1cnc2c(NS(C)(=O)=O)c(C)c(C)cc21,?,16µM*,?,-10%,-11%,-7%
CN(C)CCCNC(=O)CC(c1ccc(F)cc1)c1ccco1 (stereo not given),i,i,-2%,-7%,-1%[9.24 µM],3%
O=C(CNC(=O)N1CC(=O)Nc2ccccc21)Nc1ccc(Cl)cc1,?,i,-2%,-2%,3%,19%
CC1(C)c2ccccc2C(=O)c2ccccc21,i,i,5%,-4%,2%,8%
CN1CCN(Cc2nc3ccccc3c(=O)n2Cc2nc(-c3ccc([N+](=O)[O-])cc3)cs2)CC1,?,?,?,?,21µM*,21µM*
Cc1ccc(/C=C2/Sc3ccc(C(=O)N4CCN(c5ccccn5)CC4)cc3NC2=O)cc1,i,i,8.2µM*,20%,3%,-1%
O=S(=O)(Cc1ccc(Cl)cc1)NCC1CCCO1 (stereo not given),i,i,-7%,17%,6%,17%
CCOc1ccc(NC(=O)c2ccccc2NS(=O)(=O)c2ccc(F)cc2)c([N+](=O)[O-])c1,i,?,20%,-7%,-1%,-11%
FC(F)(F)c1nc(-c2cccs2)ncc1-c1nnnn1-c1ccc(Cl)cc1,?,16µM*,6.5µM*,6%,?,?
CC(NNC(=S)N1CCCCCC1)c1ccc2ccccc2n1 (stereo not given),?,i,·,·,?,23µM*
COc1ccc(CCNC(=O)Cc2ccccc2)cc1OC,i,i,-16%,?,7%,-4%
Cc1ccc(NC(=O)COC(=O)c2ccc([N+](=O)[O-])s2)c(C)c1,i,i,8%,0%,14%,8%
SMILES,KB-3-1 cytotox,KB-V1 MDR tox,MCF10A rerep,SW480 rerep,HT1080 IDH1KD tx,HT1080-NT tox
Cc1ccc(-c2cnc3cc(C)nn3c2)cc1,i,?,2%,-4%,10%,2%
COc1ccc(/C=N/n2c(SC)nnc2-c2ccccc2)cc1C,?,18µM*,18µM*,7.3µM*,?,?
N=c1c2c(-c3ccccc3)c(-c3ccccc3)oc2ncn1CCN1CCOCC1,?,?,13%,-2%,?,?
O=C(CN(c1ccccn1)S(=O)(=O)c1ccc(F)cc1)Nc1ccc(F)cc1F,i,i,-4%,-2%,2%,-3%
CC(C)(C)c1cc(C(c2cccnc2)N2CCN(CCO)CC2)cc(C(C)(C)C)c1O (stereo not given),i,i,1%,-1%,5µM*,6.3µM*
CN1CCCC1CCNc1ccc2c(=O)c3ccccc3oc2c1 (stereo not given),i,i,18µM*,?,-3%,-9%
CCCC[C@@H]1CNC(=S)N1CCC12CC3CC(CC(C3)C1)C2,i,?,16µM*,4%,-9%,-8%
O=C(/C=C/c1cccc(Br)c1)N1CCN(c2cccc(C(F)(F)F)c2)CC1,i,?,?,?,-19%,-18%
CC(=O)c1ccc(NC(=O)Nc2nnc(-c3ccncc3)s2)cc1,i,i,·,·,·,·
Cc1cc2c(cc1C)N(C(=O)CCl)CC(=O)N2,?,?,·,·,23µM*,?
COC(=O)Cc1c(CSc2ccccc2)oc2ccc(O)c(CN(C)C)c12,i,i,?,-2%,5%,0%
O=C(Nc1ccc(Cl)cc1F)c1ccccc1Br,i,?,1%,3%,10%,13%
CN(NC(=O)Nc1ccc(Cl)cc1)c1ncc(C(F)(F)F)cc1Cl,?,16µM*,18%,?,?,?
Cc1cc(Nc2ccccc2)c2c([N+](=O)[O-])c(C)cc(C)c2n1,?,21µM*,20%,-6%,-17%,1%
COCCn1c(C)cc(C(=O)CN2C(=O)NC3(CCCCCCC3)C2=O)c1C,i,i,12µM*,?,-7%,-1%
O=C(CCN1C(=O)/C(=C/c2ccc(F)cc2)SC1=S)NC1C=CS(=O)(=O)C1 (stereo not given),i,?,?,27%,-3%,3%
CCc1ccc(-n2c(-c3ccccc3)c(C)n3c4c(=O)n(C)c(=O)n(C)c4nc23)cc1,i,i,·,·,·,·
O=C(Nc1nc2ccc(F)cc2s1)C1=NN(c2ccccc2)C(=O)CC1,?,i,-2%,-3%,0%,-2%
CCOC(=O)C(=O)Nc1ccc(S(=O)(=O)Nc2nccs2)cc1,i,?,-4%,?,9%,0%

# Assay outcomes deposited in PubChem by National Center for Advancing Translational Sciences (NCATS).
